32 molecules from PubChem BioAssay (NCI) can be followed below.

SMILES strings stand for the structures. About 83,000 compounds went through this panel and 20% of them were active in at least one assay; those are over-represented in the sample as a whole.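 A percent growth of 40 corresponds to 60% growth inhibition; 0 means no net growth; -100 means all cells died. Active threshold: below 10.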 A number with no mark means an inactive call. Activity calls are given as the source filed them.

Experiment in all cases: NCI-60 one-dose screen, 48 h (100 = growth as untreated, 0 = no growth, -100 = all killed)
Details in all cases: 10 µM unless noted

The test system of test [1] is T-47D breast.
Test [2] relates to BT-549 breast.
Test [3] relates to MDA-MB-435 melanoma.
The subject of test [4] is SW-620 colon.
In test [5] the test system is MCF7 breast.
Test [6] has as its system HCT-116 colon.
In test [7] the test system is KM12 colon.
The test system of test [8] is HCC-2998 colon.

As to `CC(C)(C)[Si](C)(C)OC1[C@@H](O[Si](C)(C)C(C)(C)C)[C@@H](CNC(=O)NC(=O)CCl)O[C@H]1n1cnc2c(NC(=O)Nc3ccccc3)ncnc21` (stereo partly specified), the growth in test [1] was -45.7% (active); in test [2], -85.9% (active); in test [3], -79.1% (active); in test [4], -49.7% (active); in test [5], -71.8% (active); in test [6], -99% (active). Further, the growth in test [7] was -79.4% (active).
With `COc1cc(C2=C(c3cn(C)c4ccccc34)COC2=O)cc(OC)c1OC`, the growth in test [1] was 22.6%; in test [2] it was 16.7%; in test [3], -59.5% (active); in test [4], 13.7%; in test [5], 14.8%; in test [6], 1.75% (active). Further, the results for the growth in test [8] and in test [7] were 0.901% (active) and 13.2%, respectively.
Consider `N#C/C(=C\c1ccc(Cl)cc1)n1nnc2cc(F)c(F)cc21`, for which the growth in test [1] is 19.8%; in test [2], 11.7%; in test [3], 5.95% (active); in test [4], -15% (active); in test [5] it was 12%; in test [6] it was -11.6% (active). Besides, the growth in test [8] was 16.8%; in test [7], 16.2%.
`CC1(C)CC(=O)C2=C(C1)N(c1ccc(F)cc1F)C(N)=C(C#N)C2c1cc(Br)ccc1F` (stereo unspecified): the growth in test [1] was 110%; in test [2] it was 106%; in test [3], 101%; in test [4], 89.6%; in test [5] it was 95%; in test [6] it was 80.9%. The growth in test [8] is 107%; in test [7] it was 88.7%.
`COC(=O)/C=C1\S/C(=N\NC(=O)c2cc3ccc2/C=C\c2ccc(cc2)/C=C\3)N(c2ccccc2)C1=O`: the growth in test [1] is -38.2% (active); in test [2], 35.5%; in test [3], 89.6%; in test [4], 7.39% (active); in test [5] it was 23.2%; in test [6] it was 4.05% (active). Also, the growth in test [8] is 3.64% (active); in test [7], 8.49% (active).
As to `CN[C@@H](C)C(=O)N[C@H]1CCS[C@H]2CC(C)(C)[C@@H](C(=O)N[C@H]3c4ccccc4C[C@H]3OCC#CC#CCO[C@@H]3Cc4ccccc4[C@@H]3NC(=O)[C@H]3N4C(=O)[C@@H](NC(=O)[C@H](C)NC)CCS[C@H]4CC3(C)C)N2C1=O`, the growth was 86.1% in test [1]; -15.4% (active) in test [2]; 54.8% in test [3]; 105% in test [4]; 64.7% in test [5]; 99% in test [6]. Moreover, the growth was 90.2% in test [8] and 110% in test [7].
For `N#Cc1cc(-c2nc3ccccc3s2)c(=O)n(NS(=O)(=O)c2ccccc2)c1N`, the growth in test [1] is 94.5%; in test [2], 98.2%; in test [3] it was 102%; in test [4], 100%; in test [5] it was 105%; in test [6], 109%. Also, the values for the growth in test [8] and in test [7] were 116% and 103%, respectively.
Turning to `COc1cc(/C=N/O)nc(-c2ccccn2)c1`, the growth in test [1] is 37.5%; in test [2] it was 33.7%; in test [3], 23.6%; in test [4], 27.4%; in test [5], 15.9%; in test [6] it was 20.9%. Moreover, the growth is 26.4% in test [8] and 23% in test [7].
Regarding `CN(C)CCn1c2ccc(Br)cc2c2nc3ccccc3nc21`, the growth was 38.4% in test [1]; 84.4% in test [2]; 41.8% in test [3]; 17.5% in test [4]; 19.7% in test [5]; 18.2% in test [6]. Moreover, the growth in test [8] was 47.3%; in test [7], 35%.
`COc1ccc(C(=O)c2nc3ccccc3n2CC(=O)c2ccc(Cl)cc2)cc1`: the growth in test [1] is 35.2%; in test [2], 47.9%; in test [3] it was -55.4% (active); in test [4], 15.8%; in test [5], 11.9%; in test [6], 10.3%. Also, the growth in test [7] was 28.4%.
With `COc1ccc(-c2nc(S(=O)(=O)c3ccccc3)c(S(=O)CC(=O)N3CCC(C)CC3)o2)cc1` (stereo unspecified), the growth in test [1] is 15.6%; in test [2], 33.5%; in test [3], 57.2%; in test [4], 1.06% (active); in test [5], 24.3%; in test [6], -55.9% (active). Also, the growth in test [8] is 90.6%; in test [7] it was 68.1%.
For `COc1cc(/C=C2\COc3ccc(-c4ccccc4)cc3C2=O)cc(OC)c1`, the growth in test [1] was 70.3%; in test [2], 74.7%; in test [3], 66%; in test [4] it was 62.8%; in test [5], 57.3%; in test [6] it was 62.1%. Further, the growth in test [7] is 68.5%.
`O=C(/C=C/c1ccc[nH]1)c1ccc(-n2ccc(C(F)(F)F)n2)c(F)c1`: the growth in test [1] was 70.9%; in test [2] it was -2.69% (active); in test [3], 99.3%; in test [4] it was 103%; in test [5] it was 30.9%; in test [6], 85.6%. Besides, the growth is 94.2% in test [8] and 29.6% in test [7].
In the case of `CC(C)=CCC[C@](C)(O)[C@H]1CC[C@]2(C)[C@@H]1CC[C@@H]1[C@@]3(C)C/C(=C/c4ccccc4)C(=O)C(C)(C)[C@@H]3CC[C@]12C`, the growth is 87.4% in test [1]; 100% in test [2]; 90.3% in test [3]; 80.4% in test [4]; 94.6% in test [5]; 85.1% in test [6]. Further, the growth in test [8] is 98.8%; in test [7], 90%.
For `CC(=O)CCC(=O)OCc1cc(=O)c(O)co1`, the growth in test [1] was 111%; in test [2], 102%; in test [3], 106%; in test [4], 97%; in test [5], 99%; in test [6] it was 97.3%. The growth was 87.3% in test [8] and 93.5% in test [7].
Turning to `Cc1cc2cc3ccc(N(C)C)cc3nc2cc1N`, the growth in test [1] is -9.44% (active); in test [2] it was 20.7%; in test [3], 5.71% (active); in test [4] it was -37.9% (active); in test [5] it was -4.08% (active); in test [6], -20% (active). For the same molecule, the growth in test [7] is -20.7% (active).
Turning to `O=C(Cc1ccc(/C=C/C(=O)c2ncc[nH]2)cc1)Nc1ccc(Cl)cc1`, the growth in test [1] is 23.2%; in test [2], 29.3%; in test [3], 23.8%; in test [4] it was -35.3% (active); in test [5] it was 13%; in test [6], -47.5% (active). Besides, the growth in test [8] is 79.4%; in test [7], -39% (active).
With `CC(Sc1nc2sc3c(c2c(=O)n1-c1ccc(Cl)cc1)CCCC3)C(=O)Nc1nc(-c2ccc(Br)cc2)cs1` (stereo unspecified), the growth in test [1] was 98.2%; in test [2] it was 90.3%; in test [3] it was 102%; in test [4], 104%; in test [5], 91.8%; in test [6] it was 93.4%. The values for the growth in test [8] and in test [7] were 101% and 104%, respectively.
In the case of `O=C(Nc1cccc(C2=NCCN2)c1)c1ccc(-c2ccc(C(=O)Nc3cccc(C4=NCCN4)c3)cc2)cc1`, the growth was 58.5% in test [1]; 93.4% in test [2]; 57.4% in test [3]; 69.2% in test [4]; 18.5% in test [5]; 72.7% in test [6]. The results for the growth in test [8] and in test [7] were 81.1% and 60.4%, respectively.
Take `COc1cc2c3c(c4c5ccccc5[nH]c4c2c(OC)c1OC)C(=O)N(CCN1CCOCC1)C3=O`: the growth in test [1] was 66%; in test [2] it was 73.5%; in test [3], 73.9%; in test [4], 32.4%; in test [5] it was 32%; in test [6] it was 19.7%. The figures for the growth in test [8] and in test [7] were 69.5% and 61%, respectively.
For the molecule `CC(c1ccccc1)C(C(=O)c1ccccc1)c1ccccc1` (stereo unspecified), the growth is 91.5% in test [1]; 101% in test [2]; 110% in test [3]; 97.7% in test [4]; 98% in test [5]; 74.5% in test [6]. The results for the growth in test [8] and in test [7] were 93.4% and 104%, respectively.
On to `Nc1c(C(=O)Nc2cccc3cnccc23)sc2nc3c(cc12)CN(Cc1ccccc1)CC3`, for which the growth in test [1] is 102%; in test [2], 100%; in test [3] it was 108%; in test [4], 104%; in test [5] it was 96.5%; in test [6] it was 100%. Also, the growth in test [8] was 115%; in test [7] it was 102%.
On to `COc1ccc(/C=C(\C#N)n2nc3cccc(F)c3n2)cc1`, for which the growth was 90.5% in test [1]; 109% in test [2]; 77.4% in test [3]; 103% in test [4]; 89.5% in test [5]; 101% in test [6]. The growth in test [8] was 107%; in test [7], 93.7%.
Regarding `O=S(=O)(NCCCNc1nccc(-c2c(-c3cccc(F)c3)nc3sccn23)n1)c1cccc2ccccc12`, the growth in test [1] is 18.4%; in test [2], 65%; in test [3], 22.6%; in test [4], 42.1%; in test [5], 37.4%; in test [6] it was 32.4%. Further, the growth in test [8] is 16.3%; in test [7], 26%.
As for `O=C(Cn1c[n+](CC(=O)c2ccc(-c3ccccc3)cc2)c2ccccc21)Nc1cccc2cccnc12`, the growth in test [1] is 10.8%; in test [2], -9.9% (active); in test [3] it was 7.5% (active); in test [4], 36.1%; in test [5] it was 12.6%; in test [6], 11.9%. In addition, the growth is 6.56% (active) in test [8] and -31.5% (active) in test [7].
With `COc1cc2cc(Oc3cccc(NC(=O)Nc4cc(C(F)(F)F)cc(C(F)(F)F)c4)c3)c(C)nc2cc1OC`, the growth in test [1] is 7.52% (active); in test [2] it was 1.44% (active); in test [3], -2.55% (active); in test [4], 15.9%; in test [5] it was 0.59% (active); in test [8] it was 21.3%. The growth in test [7] was 5.61% (active).
For the molecule `COc1ccc(OC)c(CCn2cncc2-c2c[nH]c3ccccc23)c1`, the growth was 45.8% in test [1]; 83.8% in test [2]; 58.9% in test [3]; 71% in test [5]; 77.7% in test [6]; 91.8% in test [8]. Moreover, the growth in test [7] is 89.1%.
Take `COc1cccc(-c2nc3occn3c2-c2ccnc(NCCNS(=O)(=O)c3ccc(C(F)(F)F)cc3)n2)c1`: the growth in test [1] was 41.1%; in test [2] it was 96.5%; in test [3], 70.4%; in test [4] it was 113%; in test [5], 80.9%; in test [8], 133%.
`COc1cc2c(=O)n(CCCN(C)C)c3c4cc5c(cc4ccc3c2cc1OC)OCO5`: the growth in test [1] was 85.8%; in test [3], 67.6%; in test [4], 38.6%; in test [5], 25.3%; in test [6], 30.6%; in test [8] it was 86.8%.
In the case of `COc1ccc(/C=C/c2nc(Nc3ccc(S(=O)(=O)Nc4nc(C)cc(C)n4)cc3)c3ccccc3n2)cc1`, the growth in test [1] was 49.1%; in test [3] it was 60.6%; in test [4] it was 61.1%; in test [5] it was 42.2%; in test [6] it was 66.4%; in test [8], 74.9%.
Regarding `COc1ccc(C(=O)/C=C/c2cc3ccccc3n3nnnc23)cc1`, the growth in test [1] was 92.1%; in test [2] it was 99.2%; in test [3] it was 103%; in test [4] it was 113%; in test [5], 94.7%; in test [8] it was 111%.
As to `COc1cccc(/C=N/NC(=O)c2cnn3c2NC(c2ccccc2)C3)c1Oc1ccccc1` (stereo unspecified), the growth in test [1] is 79.8%; in test [2] it was 65.7%; in test [3] it was 1.99% (active); in test [4], 65.6%; in test [5], 47.7%; in test [8], 91%. Further, the growth in test [7] was 51.8%.
